A selection: hits, their analogues and other compounds. The true share with any hit is near 11%.
Vaccinia mCherry: inhibitors of vaccinia virus infection (mCherry reporter signal). Vaccinia virus mCherry reporter infection, fluorescence. Potency, µM (highest dose often 36.5 µM), inactives show top-dose activity change, negative = inhibition, hits mostly inhibitors. 310,000 tested, 0.63% active; calls by dose curve; tested in A549 cells; also: % is scaled to controls: 0 for no effect and ±100 for the full control effect; nearly all actives have a fitted effect of over 35% in size
Pf growth 48h: inhibits P. falciparum growth in the first generation, 48 h | AID 504832 | 310,000 tested, 5.9% active | P. falciparum luciferase growth in erythrocytes, 48 h | Potency, µM (series often up to 28.7 µM), for the others: top-dose activity change, negative = inhibition, hits mostly inhibitors; also: % is scaled to controls: 0 for no effect and ±100 for the full control effect
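Cell-based growth assay: transgenic P. falciparum expressing firefly luciferase, cultured in red cells within RPMI 1640 containing 0.5% w/v Albumax, 24 mM bicarbonate and gentamycin. A drop in luciferase activity indicates inhibition.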
NS1 inh: inhibitors of influenza NS1 protein function; Potency, µM (highest dose often 46.1 µM), for inactives: at the highest dose activity, positive = more growth; 270,000 tested, 0.4% active; AID 2326; calls by dose curve; also: actives are rising curves; nearly all actives have a fitted effect of over 50% in size
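Recovery from NS1-induced slow growth read by OD600 in budding yeast switched to galactose assay medium (pH 6.0, -URA) at 1:100 dilution. Compound 23 nl per well; the matching strain lacking NS1 serves as control.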
Vaccinia Venus: vaccinia inhibition (Venus reporter); AID 720580; Vaccinia virus Venus reporter expression, fluorescence; Potency, µM (top dose mostly 36.5 µM), inactives show at the highest dose activity change, negative = inhibition, actives largely listed as inhibitors; 330,000 tested, 0.46% active; calls by dose curve; tested in A549 cells; also: % is scaled to controls: 0 for no effect and ±100 for the full control effect; nearly all actives have a fitted effect of over 30% in size
Pf growth 96h: inhibits malaria parasite growth, 96 h; AID 504834; Potency, µM (top dose mostly 28.7 µM), without a hit: at the top dose activity change, negative = inhibition, most hits filed as inhibitors; 320,000 tested, 6.9% active; P. falciparum luciferase reporter growth, 96 h; also: % is scaled to controls: 0 for no effect and ±100 for the full control effect
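Luminescence readout: decreased luciferase signal marks inhibited growth of reporter-expressing P. falciparum in infected red cells (2% hematocrit, 0.05% parasitemia final), exposed to compound two generations (96 h, 37 C, 5% CO2).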
HCV inh: inhibitors of hepatitis C virus infection; Huh7.5.1 HCVcc-Cre infection, luciferase reporter, 44 h; Potency, µM (titrated, usually from 41.8 µM), without a hit: at the top dose activity change, negative = inhibition, most hits filed as inhibitors; 340,000 tested, 3.4% active; AID 651820; also: % is scaled to controls: 0 for no effect and ±100 for the full control effect
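A cell-based infection assay in which seeded cells (1,000 per well) receive test compound after 4 h, are inoculated with HCVcc-Cre at approximately 0.5 moi, and are incubated 44 h before luminescence detection.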
* marks the source's active call; other numbers are inactive results; i = inactive; ? = inconclusive; nt = not tested or not shown; [ ] = dose if it differs, or a comment. Unless noted, calls follow the shape of the dose curve; as a rule, active = well fitted inhibition curve with a large enough effect; inconclusive = small, poorly fitted or top-dose-only effect, or another doubt; inactive = no such curve, though single readings can be large or run the other way. Potency is read from the fitted curve at half-maximal effect.

SMILES | Vaccinia mCherry | Pf growth 48h | NS1 inh | Vaccinia Venus | Pf growth 96h | HCV inh
O=C(CCCN1C(=O)/C(=C/c2ccccc2Cl)SC1=S)NNC(=O)c1ccccc1 | ? | ? | -6% | ? | 1.9µM* | -10%
Cc1oc(C(C)(C)C)cc1C(=O)NCC(=O)NCC(=O)O | i | ? | 2% | -16% | -4% | -3%
CCn1c(=O)c2c(nc(SCC(=O)N3CCC(C)CC3)n2C)n(C)c1=O | 37% | -2% | 5% | -14% | 4% | 3%
CCn1c(-c2ccccc2Cl)nn(CC(=O)Nc2cc(Cl)ccc2Cl)c1=S | -3%[1.46 µM] | ? | 4% | -25% | 10µM* | 13µM*
Cc1cc(C)nc(Sc2ccc3nnnn3n2)n1 | 0.5µM* | 26% | -4% | 3.5µM* | 20% | 7%
Cc1cc(C(C)(C)C)cc(C)c1CCNC(=O)c1ccc[n+]([O-])c1 | 10µM* | -16% | 4% | 25% | ? | ?
Cc1cc(N2CCCC2)ccc1NC(=O)COc1cccc(C(F)(F)F)c1 | nt | 7% | 9% | nt | 0% | 13µM*
CC1Oc2ccccc2C=C1/C=N/Nc1ccc(C(=O)O)cc1 (configuration not stated) | 13µM* | -37% | -75% | -22% | 14% | 2%
O=C(Nc1nc(-c2ccccc2)cs1)C1c2ccccc2Oc2ccccc21 | -13%[1.46 µM] | 12µM* | 2% | -14% | 10µM* | 9%
CCOC(=O)c1c(NC(=O)C(F)(OC)C(F)(F)F)sc(C(=O)N2CCCCC2)c1C (configuration not stated) | i | 12µM* | -60% | -15% | 44% | ?
CC(=Nc1ccccc1O)c1sc2ccccc2c1O | nt | ? | -74% | nt | 15µM* | ?
Cc1cc(C)nc(NS(=O)(=O)c2ccc(NC(=O)c3ccco3)cc2)n1 | nt | 56% | -5% | ? | 0% | -1%
O=c1c(Cc2ccccc2)c(O)nc2n1CCCS2 | nt | nt | 0% | -8% | 33% | 2%
OCCSc1nnc(Nc2ccccc2)s1 | -3%[1.46 µM] | -19% | -88% | -21% | ? | -7%
COC(=O)CNC(=O)c1cn(CC(C)C)c(=O)c2cc(OC)c(OC)cc12 | nt | 0% | 7% | nt | 179% | 13%
CCc1ccccc1OC[C@@H](O)CN[C@H]1CCCc2ccccc21 | ? | 1.9µM* | nt | ? | 1.7µM* | ?
O=C1C(Cc2c[nH]c3ccccc23)NC(=S)N1Cc1ccccc1 (configuration not stated) | -12% | ? | 6% | -4% | 13µM* | 7%
O=C(CCn1c(=S)[nH]c2cc3c(cc2c1=O)OCO3)N1CCN(c2ccccn2)CC1 | nt | nt | -33% | nt | nt | nt
COc1ccc(NC(=O)CCCC(=O)c2ccccc2)c(OC)c1 | nt | ? | -4% | nt | ? | -15%
COc1cccc2cc(C(=O)Nc3ccc(S(=O)(=O)NCC4CCCO4)cc3)c(=O)oc12 (configuration not stated) | ? | 2.1µM* | -1% | -1% | 60% | 35%
O=C1C2=C(C(=O)c3ccccc31)C1O[C@](c3ccsc3)(Cc3ccccc31)O2 | nt | 1.2µM* | 9% | nt | 39%[5.75 µM] | nt
CCC(=O)N1N=C(c2cccs2)CC1c1ccc(OC)cc1 (configuration not stated) | nt | -22% | 4% | nt | ? | ?
CCN1C(=O)C(CC(=O)N2CCN(C(c3ccccc3)c3ccccc3)CC2)N(CC)C1=O (configuration not stated) | nt | 12µM* | -20% | nt | ? | 6%
CCC(=O)N(Cc1ccc2c(c1)OCO2)Cc1cc2cc(OC)ccc2[nH]c1=O | nt | ? | -14% | -10% | 3% | -10%
COc1ccc(CCC(=O)NCCS(=O)(=O)N2CCN(c3ccccc3F)CC2)cc1 | -14% | 11% | nt | ? | ? | -23%
SMILES | Vaccinia mCherry | Pf growth 48h | NS1 inh | Vaccinia Venus | Pf growth 96h | HCV inh
S=C(NCc1ccccc1)NCc1cccc(CNC(=S)NCc2ccccc2)c1 | nt | -11% | -5% | nt | 0% | ?
O=C(c1ccc(Cl)c(Cl)c1)N1CCC(=O)N(C(COCc2ccccc2)Cc2ccccc2)CC1 (configuration not stated) | -3% | ? | -17% | ? | 12µM* | ?
COc1cccc(N/C(=N/C(=S)Nc2ccc(C)cc2C)Nc2nc(C)cc(C)n2)c1 | ? | 4.1µM* | -2% | -10%[7.34 µM] | 3.3µM* | ?
O=C1C(Cl)=C(NCCCO)C(=O)c2ccccc21 | nt | ? | -49% | -10% | nt | 13µM*
N#CC(c1ccc([N+](=O)[O-])cc1)C(CC(=O)c1ccccc1)c1ccccc1 (configuration not stated) | -17% | nt | nt | -8% | nt | ?
O=C(Nc1ccccc1F)C(Cc1ccccc1)n1cccc1 (configuration not stated) | -12% | nt | nt | -12% | nt | nt
Cc1cccc(N2CCN(S(=O)(=O)c3cccc4nonc34)CC2C)c1 (configuration not stated) | -17% | -2% | nt | -7% | -1% | 12%
N#Cc1ccccc1N=Cc1ccc(Br)cc1 | -14% | 3% | 11% | -10% | -5% | 2%
N#C/C(=C/c1ccc(O)c(O)c1)c1nc2ccccc2[nH]1 | ? | 2%[0.00184 µM] | 4% | -22% | 4% | -7%
COc1cc(-c2nnc3sc(Cc4ccccc4)nn23)cc(OC)c1OC | ? | ? | -10% | -28% | 6.6µM* | -25%
Cc1nc(/C=C\C(=O)O)c2cc(C)oc2n1 | -14% | 2% | nt | -11% | 27% | -4%
COc1ccc(S(=O)(=O)N2CCN(c3nc4ccccc4nc3-n3nc(C)cc3C)CC2)cc1 | nt | ? | -42% | nt | 9.3µM* | 13%
Brc1ccc(-c2csc(/N=C/N3CCCC3)n2)cc1 | -15% | 222% | nt | -27% | 96% | 11µM*
COc1ccccc1NC(=S)NNC(=O)c1cc(C)n(C)n1 | -5% | nt | 0% | 2% | 58% | 13%
COc1ccccc1NC(=O)CN1CCN(CC(=O)Nc2ccc(F)cc2F)CC1 | -11% | 28% | -2% | -5% | 4.1µM* | 1%
COc1cccc(/C=N/n2c(=S)n(C)c3ccccc32)c1OC | nt | 24% | -5% | nt | nt | ?
CCC1CCCCN1C(=O)c1ccc(OC2CCN(Cc3ccccn3)CC2)cc1 (configuration not stated) | -19% | -24% | 2% | -13% | -13% | -11%

Source: PubChem
